Source: PubChem BioAssay (NCATS)
Values without a mark were called inactive. Inconclusive results are not listed. Entries that show only a call come without a potency. Activity calls are given as the source filed them. Unless noted, the call rests on the fitted dose curve; in most records, active means well fitted curve in the direction sought with a large enough effect; inconclusive means small, poorly fitted or top-dose-only effect, or another doubt; inactive means no such curve, though single readings can be large; an effect the other way counts as inactive or inconclusive.

Columns and labels:
[1] = target: Atrial natriuretic peptide receptor 2 (Homo sapiens) (UniProt P20594); assay: Natriuretic polypeptide receptor (hNpr2) antagonism - Pilot subtype selectivity assay (AID 1347050; calls by dose curve; further: potency means the concentration at half of the fitted maximal effect); conditions: NPR2-expressing cells, cGMP antagonist-mode read-out; series mostly up to 38.3 µM
Atrial natriuretic peptide receptor 2 (Homo sapiens), sequence (P20594 whole entry, looked up): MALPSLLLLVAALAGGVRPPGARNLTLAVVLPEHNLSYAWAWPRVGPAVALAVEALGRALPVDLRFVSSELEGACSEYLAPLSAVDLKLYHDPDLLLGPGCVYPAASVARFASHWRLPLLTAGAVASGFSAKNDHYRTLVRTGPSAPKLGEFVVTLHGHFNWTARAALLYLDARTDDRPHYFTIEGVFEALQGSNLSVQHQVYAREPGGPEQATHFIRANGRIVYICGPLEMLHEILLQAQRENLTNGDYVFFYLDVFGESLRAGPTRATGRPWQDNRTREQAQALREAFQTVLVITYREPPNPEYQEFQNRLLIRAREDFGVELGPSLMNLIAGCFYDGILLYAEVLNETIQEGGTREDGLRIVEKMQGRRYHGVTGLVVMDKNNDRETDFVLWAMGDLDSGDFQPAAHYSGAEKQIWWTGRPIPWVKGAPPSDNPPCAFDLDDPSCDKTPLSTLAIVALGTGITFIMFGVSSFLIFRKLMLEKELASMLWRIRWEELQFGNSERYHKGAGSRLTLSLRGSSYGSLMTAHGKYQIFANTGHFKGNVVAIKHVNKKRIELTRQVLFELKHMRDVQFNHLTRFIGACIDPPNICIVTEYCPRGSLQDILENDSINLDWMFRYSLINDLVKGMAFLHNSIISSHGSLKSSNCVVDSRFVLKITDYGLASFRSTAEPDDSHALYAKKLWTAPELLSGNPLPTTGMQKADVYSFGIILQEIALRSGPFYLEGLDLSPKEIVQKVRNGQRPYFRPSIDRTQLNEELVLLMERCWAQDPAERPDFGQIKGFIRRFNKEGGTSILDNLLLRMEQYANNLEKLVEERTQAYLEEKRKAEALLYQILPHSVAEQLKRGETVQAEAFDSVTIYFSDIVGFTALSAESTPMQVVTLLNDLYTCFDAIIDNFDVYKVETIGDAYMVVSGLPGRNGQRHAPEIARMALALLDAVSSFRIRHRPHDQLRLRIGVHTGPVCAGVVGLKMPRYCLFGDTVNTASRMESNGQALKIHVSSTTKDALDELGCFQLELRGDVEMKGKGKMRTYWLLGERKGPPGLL
Summary of the method: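 Pilot selectivity screen against hNpr2: HEK293 cGMP-sensor cells are treated with LOPAC1280 compounds, then with hNppC peptide at 1 nM final. The cGMP-driven luminescence change over 20 min at room temperature is the read-out.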

[2] = NS1 protein of Zika virus - qHTS assay to identify small molecule inhibitors in human HEK 293 cells (AID 1347053); conditions: HEK293 ZIKV MR766 infection, NS1 TR-FRET, 24 h; series mostly up to 46.1 µM; further: nearly all actives have a fitted effect of over 55% in size
Summary of the method: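 Inhibition of NS1 expression was scored in HEK 293 cells given compound 1 h ahead of MR766 virus (MOI = 0.5). Following 24 h at 37 C, two anti-NS1 antibodies generated a TR-FRET signal, scaled between uninfected and infected controls.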

[3] = target: T1, Tyrosine-protein phosphatase non-receptor type substrate 1 (Homo sapiens) + Leukocyte surface antigen CD47 (Homo sapiens) (UniProt P78324+Q08722); assay: CD47-SIRPalpha protein protein interaction - LANCE assay qHTS validation (AID 1347057; active means well fitted curve in the direction sought with a large enough effect in the signal ratio, with a control signal flat, not every such curve was filed as active; the % refers to the signal ratio); conditions: Recombinant CD47-His / biotin-SIRPalpha, TR-FRET ratio; series mostly up to 38.3 µM
T1 sequence (P78324 whole entry, looked up): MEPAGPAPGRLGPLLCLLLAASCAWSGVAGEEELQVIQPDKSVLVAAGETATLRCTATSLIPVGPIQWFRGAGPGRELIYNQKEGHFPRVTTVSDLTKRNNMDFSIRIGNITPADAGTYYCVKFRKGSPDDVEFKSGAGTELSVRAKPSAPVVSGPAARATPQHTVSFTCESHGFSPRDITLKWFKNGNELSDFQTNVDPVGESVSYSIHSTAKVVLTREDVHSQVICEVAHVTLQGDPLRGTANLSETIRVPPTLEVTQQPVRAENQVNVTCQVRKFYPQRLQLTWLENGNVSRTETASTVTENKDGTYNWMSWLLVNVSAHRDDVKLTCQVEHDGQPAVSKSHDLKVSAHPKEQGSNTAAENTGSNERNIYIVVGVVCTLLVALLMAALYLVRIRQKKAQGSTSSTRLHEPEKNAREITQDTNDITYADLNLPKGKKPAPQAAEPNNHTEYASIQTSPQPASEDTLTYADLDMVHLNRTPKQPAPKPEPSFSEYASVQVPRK
T1 sequence (Q08722 whole entry, looked up): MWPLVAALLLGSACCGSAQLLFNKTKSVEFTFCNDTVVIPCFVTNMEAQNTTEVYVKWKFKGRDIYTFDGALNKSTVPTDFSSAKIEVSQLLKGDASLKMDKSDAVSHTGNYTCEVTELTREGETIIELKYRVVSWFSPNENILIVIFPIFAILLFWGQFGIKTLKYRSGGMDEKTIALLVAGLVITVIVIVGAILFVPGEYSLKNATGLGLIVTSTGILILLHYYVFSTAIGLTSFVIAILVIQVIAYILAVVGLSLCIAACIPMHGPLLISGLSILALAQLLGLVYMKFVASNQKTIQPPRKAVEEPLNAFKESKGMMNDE
Summary of the method: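 First, His-tagged CD47 and Eu-labelled anti-His antibody met the compound for 30 min; next, site-specifically biotinylated SIRPalpha was added for 30 min; finally streptavidin-APC was added before reading the TR-FRET ratio.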

[4] = target: T1, Tyrosine-protein phosphatase non-receptor type substrate 1 (Homo sapiens) + Leukocyte surface antigen CD47 (Homo sapiens); assay: CD47-SIRPalpha protein protein interaction - HTRF assay qHTS validation (AID 1347058; active means well fitted curve in the direction sought with a large enough effect in the signal ratio, not every such curve was filed as active; the % refers to the signal ratio;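 further: recombinant soluble extracellular CD47 with His tag and biotinylated SIRPalpha domains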); conditions: TR-FRET HTRF CD47-His / biotin-SIRPalpha binding, ratio 665/615; series mostly up to 38.3 µM
Summary of the method: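 TR-FRET read (Ch1/Ch2 ratio) of soluble extracellular CD47 and Avi-biotinylated SIRPalpha domains in PBS pH 7.4 with 0.05% IGEPAL; 7-point compound titration. Sequential 30 min room-temperature steps; non-biotinylated SIRPalpha as control inhibitor.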

[5] = target: Parathyroid hormone/parathyroid hormone-related peptide receptor (Homo sapiens) (UniProt Q03431); assay: qHTS for PTHR1 Agonists: Optimization Screen against the NCGC LOPAC library (AID 1347079); conditions: HEK293 GP2 PTHR1 GloSensor cAMP luminescence, 1 h; series mostly up to 57.1 µM;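 further: GloSensor cAMP luminescence in HEK-293 GP2 cells expressing human PTHR1 with IBMX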
Parathyroid hormone/parathyroid hormone-related peptide receptor (Homo sapiens), sequence (Q03431 whole entry, looked up): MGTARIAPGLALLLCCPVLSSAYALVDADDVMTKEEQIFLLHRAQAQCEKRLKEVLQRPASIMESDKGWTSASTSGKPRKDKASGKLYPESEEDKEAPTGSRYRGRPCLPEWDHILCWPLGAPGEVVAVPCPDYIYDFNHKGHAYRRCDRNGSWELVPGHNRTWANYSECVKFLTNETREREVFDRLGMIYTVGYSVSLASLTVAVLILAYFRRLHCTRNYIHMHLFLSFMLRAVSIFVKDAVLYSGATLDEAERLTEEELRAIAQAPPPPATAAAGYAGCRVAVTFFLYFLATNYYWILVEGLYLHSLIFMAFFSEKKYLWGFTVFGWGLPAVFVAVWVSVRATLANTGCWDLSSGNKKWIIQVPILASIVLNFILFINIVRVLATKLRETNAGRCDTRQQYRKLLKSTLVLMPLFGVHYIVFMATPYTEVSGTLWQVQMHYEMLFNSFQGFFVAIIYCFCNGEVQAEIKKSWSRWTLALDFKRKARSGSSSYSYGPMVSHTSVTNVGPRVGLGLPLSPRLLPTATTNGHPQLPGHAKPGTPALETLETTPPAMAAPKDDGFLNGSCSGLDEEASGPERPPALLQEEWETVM
Summary of the method: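 Compounds were tested across a qHTS titration. PTHR1-expressing GP2 cells report cAMP rises via GloSensor luminescence after 1 hr compound exposure at 37C with IBMX present.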

[6] = qHTS of pediatric cancer cell lines to identify multiple opportunities for drug repurposing: Primary screen for TC32 cells (AID 1347089); conditions: TC32 Ewing sarcoma viability, CellTiter-Glo luminescence, 48 h; series mostly up to 45.8 µM; further: nearly all actives have a fitted effect of over 60% in size; further: potency means the concentration at half of the fitted maximal effect
Summary of the method: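 A viability screen of TC32 cells was run over 48 h, with primary MIPE doses spanning 0.78 nM–46 µM and NPC doses 0.59 nM–46 µM. ATP luminescence (CellTiter-Glo) served as the read-out.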

[7] = qHTS of pediatric cancer cell lines to identify multiple opportunities for drug repurposing: Primary screen for DAOY cells (AID 1347090); conditions: DAOY medulloblastoma viability, CellTiter-Glo luminescence, 48 h; series mostly up to 46 µM; further: nearly all actives have a fitted effect of over 55% in size; further: potency means the concentration at half of the fitted maximal effect
Summary of the method: (§1)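 Cell viability, CellTiter-Glo luminescence; 500-1,000 cells/well, 8- or 11-point titration, 48 h compound exposure at 37 degrees C, 5% CO2. Controls: DMSO neutral, bortezomib 2.3 µM final as positive.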

[8] = target: T1, Tyrosine-protein phosphatase non-receptor type substrate 1 (Homo sapiens) + Leukocyte surface antigen CD47 (Homo sapiens); assay: CD47-SIRPalpha protein protein interaction - Alpha assay qHTS validation (AID 1347059); conditions: AlphaScreen CD47-His/biotin-SIRPalpha binding, LOPAC; series mostly up to 38.3 µM;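 further: bead proximity luminescence from CD47 binding SIRPalpha after compound preincubation with SIRPalpha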; further: potency means the concentration at half of the fitted maximal effect
Summary of the method: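 Binding is measured by AlphaScreen proximity: Ni-NTA acceptor beads capture His-CD47, streptavidin donor beads capture biotin-SIRPalpha. Each of three additions (SIRPalpha with compound, CD47, beads) incubates 30 min at room temperature protected from light.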

[9] = qHTS of pediatric cancer cell lines to identify multiple opportunities for drug repurposing: Primary screen for SJ-GBM2 cells (AID 1347091); conditions: SJ-GBM2 viability, CellTiter-Glo luminescence, 48 h; series mostly up to 46 µM; further: potency means the concentration at half of the fitted maximal effect
Summary of the method: as §1

[10] = qHTS of pediatric cancer cell lines to identify multiple opportunities for drug repurposing: Primary screen for A673 cells (AID 1347092); conditions: A673 Ewing sarcoma viability, CellTiter-Glo ATP luminescence, 48 h; series mostly up to 46 µM; further: nearly all actives have a fitted effect of over 45% in size; further: potency means the concentration at half of the fitted maximal effect
Summary of the method: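 Titration-based qHTS on A673 cells: MIPE compounds spanned 11 points (0.78 nM to 46 µM final), NPC compounds 8 points (0.59 nM to 46 µM final). Viability after 48 h was measured by ATP luminescence.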

Compound	Potency [1]	outcome [2]	outcome [3]	outcome [4]	outcome [5]	Potency [6]	Potency [7]	Potency [8]	Potency [9]	Potency [10]	activity change, negative = cytotoxic [6]	activity change, negative = cytotoxic [7]	activity change, negative = cytotoxic [9]	activity change, negative = cytotoxic [10]
CN1C[C@H](C(=O)N[C@]2(C)O[C@@]3(O)[C@@H]4CCCN4C(=O)[C@H](Cc4ccccc4)N3C2=O)C[C@@H]2c3cccc4[nH]cc(c34)C[C@H]21	inactive	inactive	inactive	inactive	inactive	inactive	inactive							
CCCN(CCC)CCc1cccc2c1CC(=O)N2	inactive	inactive	inactive	inactive	inactive	inactive	inactive	inactive	inactive	inactive				
CN(C)C(=O)Oc1cccc([N+](C)(C)C)c1	inactive	inactive	inactive	inactive	inactive	inactive	inactive	inactive	inactive	inactive				
CCN(Cc1ccncc1)C(=O)C(CO)c1ccccc1 (stereo not given)	inactive	inactive	inactive	inactive	inactive	inactive	inactive	inactive	inactive	inactive				
COc1cc(Cc2cnc(N)nc2N)cc(OC)c1OC	inactive	inactive	inactive	inactive	inactive	inactive	inactive	inactive	inactive	inactive				
CC1=C(C)C(=O)C(CCCCC#CCCCC#CCO)=C(C)C1=O	inactive	inactive	inactive		inactive	inactive	inactive	inactive	inactive					
CNC1(C)C2CCC(C2)C1(C)C (stereo not given)	inactive	inactive	inactive	inactive	inactive	inactive	inactive	inactive	inactive	inactive				
CC[N+](C)(C)c1cccc(O)c1	inactive	inactive	inactive	inactive	inactive	inactive	inactive	inactive	inactive	inactive				
CCCN1C[C@H](CSC)C[C@@H]2c3cccc4[nH]cc(c34)C[C@H]21	inactive	inactive	inactive	inactive	inactive	inactive	inactive	inactive	inactive	inactive				
O=C(O)CP(=O)(O)O	inactive	inactive	inactive	inactive	inactive	inactive	inactive	inactive	inactive	inactive				
CN=C(NC#N)NCCSCc1nc[nH]c1C	inactive	inactive	inactive	inactive	inactive	inactive	inactive	inactive	inactive	inactive				
C[N+](C)(C)CCOC(N)=O	inactive	inactive	inactive	inactive	inactive	inactive	inactive	inactive	inactive	inactive				
NC(=O)c1cn(Cc2c(F)cccc2F)nn1	inactive	inactive	inactive	inactive	inactive	inactive	inactive	inactive	inactive	inactive				
CC(=O)OC(C)C[N+](C)(C)C (stereo not given)	inactive	inactive	inactive	inactive	inactive		inactive	inactive	inactive	inactive				
CCC(=O)c1ccc2c(c1)N(CCCN(C)C)c1ccccc1S2	inactive	inactive	inactive		inactive	inactive	inactive	inactive						
CO[C@@]1(NC(=O)CSCC#N)C(=O)N2C(C(=O)O)=C(CSc3nnnn3C)CS[C@@H]21	inactive	inactive	inactive	inactive	inactive	inactive	inactive	inactive	inactive	inactive				
CCCCNC(=O)NS(=O)(=O)c1ccc(C)cc1	inactive	inactive	inactive	inactive	inactive	inactive	inactive	inactive	inactive	inactive				
Cc1nnc(SCC2=C(C(=O)O)N3C(=O)[C@@H](NC(=O)Cn4cnnn4)[C@H]3SC2)s1	inactive	inactive	inactive	inactive	inactive	inactive	inactive	inactive	inactive	inactive				
O=c1[nH]c(=O)n([C@H]2C[C@H](O)[C@@H](CO)O2)cc1Br	inactive	inactive	inactive	inactive	inactive		inactive	inactive	inactive	inactive				
COCCc1ccc(OCC(O)CNC(C)C)cc1 (stereo not given)	inactive	inactive	inactive	inactive	inactive	inactive	inactive	inactive	inactive	inactive				
C[C@H](CS)C(=O)N1CCC[C@H]1C(=O)O	inactive	inactive	inactive	inactive	inactive	inactive	inactive	inactive	inactive	inactive				
C[C@]12CC[C@@H]3c4ccc(O)cc4C[C@@H](CCCCCCCCCS(=O)CCCC(F)(F)C(F)(F)F)[C@H]3[C@@H]1CC[C@@H]2O (stereo not given in full)	inactive	inactive	inactive	inactive	inactive	inactive	inactive	inactive		inactive				
CNCCC(Oc1ccccc1OC)c1ccccc1 (stereo not given)	inactive	inactive	inactive	inactive	inactive	inactive	inactive	inactive	inactive	inactive				
Cc1nc2c([nH]1)c(=O)n(C)c(=O)n2Cc1ccco1	inactive	inactive	inactive	inactive	inactive	inactive	inactive	inactive	inactive	inactive				
O=C(O)CN(CCN(CC(=O)O)CC(=O)O)CCN(CC(=O)O)CC(=O)O	inactive	inactive	inactive	inactive	inactive	inactive	inactive		inactive	inactive				

Compound	Potency [1]	outcome [2]	outcome [3]	outcome [4]	outcome [5]	Potency [6]	Potency [7]	Potency [8]	Potency [9]	Potency [10]	activity change, negative = cytotoxic [6]	activity change, negative = cytotoxic [7]	activity change, negative = cytotoxic [9]	activity change, negative = cytotoxic [10]
CCO/C([O-])=N/c1c[n+](N2CCOCC2)no1	inactive	inactive	inactive		inactive	inactive	inactive	inactive	inactive	inactive				
CN(C(=O)CCCOc1ccc2[nH]c(=O)ccc2c1)C1CCCCC1	inactive		inactive	inactive	inactive	inactive	inactive	inactive	inactive	inactive				
O=C(CCCN1CCC(O)(c2cccc(C(F)(F)F)c2)CC1)c1ccc(F)cc1	inactive		inactive	inactive	inactive	inactive	inactive	inactive						
CN1CCN(CC(=O)N2c3ccccc3C(=O)Nc3cccnc32)CC1	inactive	inactive	inactive		inactive			inactive			4.32% [at 4.81 µM]	1.05% [at 4.84 µM]	3.45% [at 4.84 µM]	5.45% [at 4.84 µM]
CCN(CC)CCNC(=O)c1ccc(NC(C)=O)cc1	inactive		inactive	inactive	inactive	inactive	inactive	inactive	inactive	inactive				
CCCCNc1c(C(=O)OCC)c(C)nc2c1cnn2CC	inactive		inactive	inactive	inactive	inactive	inactive	inactive	inactive					
N[C@@H](COP(=O)(O)O)C(=O)O	inactive		inactive	inactive	inactive	inactive	inactive	inactive	inactive	inactive				
C[C@]12C=CC(=O)C=C1CC[C@H]1[C@@H]3C[C@@H](O)[C@](O)(C(=O)CO)[C@@]3(C)C[C@H](O)[C@@]12F	inactive	inactive			inactive	inactive	inactive		inactive	inactive				
CC(C)NCC(O)c1cc(O)cc(O)c1 (stereo not given)	inactive		inactive	inactive	inactive	inactive	inactive	inactive	inactive	inactive				
CC(=O)[C@]1(O)Cc2c(O)c3c(c(O)c2[C@@H](O[C@H]2C[C@H](N)[C@H](O)[C@H](C)O2)C1)C(=O)c1ccccc1C3=O	inactive	inactive			inactive	0.47 µM (active)	2.11 µM (active)	16.5 µM (active)		0.422 µM (active)				
CCOC(=O)C1=C(C)NC(C)=C(C(=O)OC)C1c1cccc([N+](=O)[O-])c1 (stereo not given)	inactive	inactive	inactive		inactive	inactive	inactive	inactive	inactive	inactive				
CCn1cc(C(=O)O)c(=O)c2cc3c(cc21)OCO3	inactive		inactive	inactive	inactive	inactive	inactive	inactive	inactive	inactive				
CC(C)(C)c1ccc(C(=O)CCCN2CCC(OC(c3ccccc3)c3ccccc3)CC2)cc1	inactive	inactive	inactive		inactive	inactive		inactive	26.6 µM (active)					
CN(C)C(=O)Oc1ccc[n+](C)c1	inactive		inactive	inactive	inactive	inactive	inactive	inactive	inactive	inactive				
C=CCc1ccccc1OCC(O)CNC(C)C (stereo not given)	inactive		inactive	inactive	inactive	inactive	inactive	inactive	inactive	inactive				
C#CCN(C)CCCOc1ccc(Cl)cc1Cl	inactive		inactive	inactive	inactive	inactive	inactive	inactive	inactive	inactive				
CN(C)CCOC(=O)COc1ccc(Cl)cc1	inactive		inactive	inactive	inactive	inactive	inactive	inactive	inactive	inactive				
CC(C)(C)NCC(O)c1cc(O)cc(O)c1 (stereo not given)	inactive	inactive	inactive			inactive	inactive	inactive	inactive	inactive				
Nc1nc(N)c2nc(-c3ccccc3)c(N)nc2n1	inactive	inactive	inactive		inactive	7.45 µM (active)	26.6 µM (active)	inactive	6.68 µM (active)					
NC(=O)N1c2ccccc2C=Cc2ccccc21	inactive		inactive	inactive	inactive	inactive	inactive	inactive	inactive	inactive				
CC1=NS(=O)(=O)c2cc(Cl)ccc2N1	inactive	inactive	inactive		inactive	inactive	inactive	inactive	inactive	inactive				
CSc1ccc(C(=O)c2[nH]c(=O)[nH]c2C)cc1	inactive	inactive	inactive			inactive	inactive	inactive	inactive	inactive				
CN1CCN(C2=Nc3ccccc3Oc3ccc(Cl)cc32)CC1	16.5 µM (active)		inactive	inactive	inactive	inactive	inactive	inactive	inactive	inactive				
COc1ccc2c(c1OC)C(=O)O[C@@H]2[C@H]1c2c(cc3c(c2OC)OCO3)CCN1C	16.5 µM (active)		inactive	inactive	inactive	inactive	inactive	inactive						
